# Data published in PubChem BioAssay (EPA / NIEHS).
# Results filed as inconclusive are left out. The source made the active and inactive calls. Rule for the calls, unless noted: active = hit-call score of the fitted dose curve at least 0.9, where 1 is the maximum; inactive = score below 0.9.
# Assays:
# [1] = ATG_NFI_CIS: Attagene CIS-FACTORIAL HepG2 Assay for human Nuclear Factor I (NFI) (AID 2282989); details: HepG2 cis-regulatory reporter, NFI response element transcription; actives raise or lower the signal
# Summary of the method: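 Read-out: reporter mRNA via RT-PCR plus capillary electrophoresis with fluorescence detection. Transiently transfected HepG2 (endogenous TF activity on cis promoters), 24 h compound exposure; gain or loss of signal fitted against DMSO.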
# [2] = target: Myc proto-oncogene protein (Homo sapiens) (UniProt P01106); experiment: ATG_Myc_CIS: Attagene CIS-FACTORIAL HepG2 Assay for human Myelocytomatosis (Myc) Proto-Oncogene Transcription Factor (AID 2282990); details: HepG2, Attagene cis-reporter transcription factor activity; actives raise or lower the signal
# Sequence of Myc proto-oncogene protein (Homo sapiens) (P01106 whole entry, looked up, the tested form may be a part): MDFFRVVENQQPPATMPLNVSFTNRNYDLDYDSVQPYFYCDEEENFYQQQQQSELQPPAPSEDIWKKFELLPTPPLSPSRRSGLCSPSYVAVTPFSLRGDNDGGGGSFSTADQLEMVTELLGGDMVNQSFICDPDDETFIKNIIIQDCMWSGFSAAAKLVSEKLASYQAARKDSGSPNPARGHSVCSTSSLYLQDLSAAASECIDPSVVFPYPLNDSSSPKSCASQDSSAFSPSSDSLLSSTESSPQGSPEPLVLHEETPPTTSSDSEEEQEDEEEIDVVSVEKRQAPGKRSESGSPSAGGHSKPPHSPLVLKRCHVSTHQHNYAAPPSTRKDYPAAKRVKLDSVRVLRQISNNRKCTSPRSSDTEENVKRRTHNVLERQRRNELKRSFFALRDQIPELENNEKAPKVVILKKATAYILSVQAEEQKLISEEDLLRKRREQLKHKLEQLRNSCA
# Summary of the method: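 Fluorescence intensity of reporter-specific cDNA fragments, separated by capillary electrophoresis, gives the signal. Transfected HepG2 cells carrying cis-promoter reporter constructs are incubated with compound for 24 h; DMSO serves as baseline.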
# [3] = ATG_NF_kB_CIS: Attagene CIS-FACTORIAL HepG2 Assay for human Nuclear Factor Kappa B (NF-kB) (AID 2282991); details: HepG2 Attagene cis-factorial NF-kB reporter mRNA; actives raise or lower the signal
# Summary of the method: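 HepG2, transient multi-reporter transfection, cis promoter elements (endogenous TFs). 24 h exposure. Total RNA → RT → PCR → 6-FAM label → HpaI → CE. Gain/loss vs DMSO.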
# [4] = ATG_NRF2_ARE_CIS: Attagene CIS-FACTORIAL HepG2 Assay for human Nuclear Factor Erythroid 2 Related Factor 2 (NFR2) response to Antioxidant Response Elements (ARE) (AID 2282992); details: HepG2 Attagene ARE/NRF2 reporter, transcription factor activity; actives raise or lower the signal;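 for AC50: reporter mRNA level measured by RT-PCR and capillary electrophoresis fluorescence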
# Summary of the method: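 Cis-factorial assay: transfected HepG2 reporter library, 24 h dosing, mRNA readout via RT-PCR/CE; DMSO-referenced bidirectional analysis.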
# [5] = ATG_Oct_MLP_CIS: Attagene CIS-FACTORIAL HepG2 Assay for human Octamer-Binding Transcription Factor (Oct) (AID 2282993); details: HepG2 Attagene cis-factorial Oct reporter, mRNA; actives raise or lower the signal
# Summary of the method: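 Read-out: reporter mRNA via RT-PCR plus capillary electrophoresis of 6-FAM-labelled fragments. Transiently transfected HepG2, 24 h exposure, endogenous TF activity on cis elements. Gain or loss of signal fitted relative to DMSO.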
# [6] = target: Cellular tumor antigen p53 (Homo sapiens) (UniProt P04637); experiment: ATG_p53_CIS: Attagene CIS-FACTORIAL HepG2 Assay for human p53 Transcription Factor (AID 2282994); details: HepG2 p53 cis-element reporter, Attagene mRNA; actives raise or lower the signal
# Sequence of Cellular tumor antigen p53 (Homo sapiens) (P04637 whole entry, looked up): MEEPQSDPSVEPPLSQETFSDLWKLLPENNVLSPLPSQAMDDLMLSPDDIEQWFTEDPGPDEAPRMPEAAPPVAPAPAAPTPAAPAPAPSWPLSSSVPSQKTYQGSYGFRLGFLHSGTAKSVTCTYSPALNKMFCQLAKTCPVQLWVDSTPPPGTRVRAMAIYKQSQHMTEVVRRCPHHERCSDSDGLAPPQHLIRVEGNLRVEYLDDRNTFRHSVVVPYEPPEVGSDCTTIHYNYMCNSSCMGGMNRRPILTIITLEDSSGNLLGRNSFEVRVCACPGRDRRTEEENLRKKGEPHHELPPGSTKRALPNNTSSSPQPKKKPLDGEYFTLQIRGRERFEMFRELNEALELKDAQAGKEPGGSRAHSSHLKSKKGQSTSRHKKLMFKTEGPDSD
# Summary of the method: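 Using HepG2 hepatoma cells carrying cis-acting multiplexed reporters, mRNA induction is detected after a 24 h exposure. Gain- and loss-of-signal responses are fitted relative to DMSO-treated cells.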
# [7] = target: human Peroxisome Proliferator-activated Receptor delta (PPARd), PPARD (gene 5467) (UniProt Q03181); experiment: ATG_PPARd_TRANS: Attagene TRANS-FACTORIAL HepG2 Assay for human Peroxisome Proliferator-activated Receptor delta (PPARd) (AID 2283002; active = hit-call score of the fitted dose curve at least 0.9, where 1 is the maximum)
# Sequence of human Peroxisome Proliferator-activated Receptor delta (PPARd), PPARD (gene 5467) (Q03181 whole entry, looked up, the tested form may be a part): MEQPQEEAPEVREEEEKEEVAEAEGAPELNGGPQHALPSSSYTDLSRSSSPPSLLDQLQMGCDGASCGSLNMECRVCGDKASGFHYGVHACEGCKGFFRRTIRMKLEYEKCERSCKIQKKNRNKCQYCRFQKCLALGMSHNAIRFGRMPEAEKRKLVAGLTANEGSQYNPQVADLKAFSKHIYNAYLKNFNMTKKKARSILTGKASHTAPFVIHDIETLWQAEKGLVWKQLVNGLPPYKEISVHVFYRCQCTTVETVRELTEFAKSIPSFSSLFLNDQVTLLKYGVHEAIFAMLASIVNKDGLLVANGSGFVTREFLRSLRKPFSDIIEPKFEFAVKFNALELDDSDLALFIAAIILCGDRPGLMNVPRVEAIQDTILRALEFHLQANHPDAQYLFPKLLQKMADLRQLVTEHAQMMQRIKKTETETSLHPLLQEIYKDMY
# Summary of the method: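 Fluorescence from capillary electrophoresis of labelled RT-PCR reporter fragments gives the signal; DMSO sets baseline. Cells: HepG2 transiently carrying GAL4-UAS reporter units plus chimeric nuclear receptor-Gal4 proteins, exposed to chemicals for 24 h.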
# [8] = target: Nuclear receptor subfamily 1 group I member 2 (Homo sapiens) (UniProt O75469); experiment: ATG_PXR_TRANS: Attagene TRANS-FACTORIAL HepG2 Assay for human Pregnane X Receptor (PXR) (AID 2283008; active = hit-call score of the fitted dose curve at least 0.9, where 1 is the maximum)
# Sequence of Nuclear receptor subfamily 1 group I member 2 (Homo sapiens) (O75469 whole entry, looked up, the tested form may be a part): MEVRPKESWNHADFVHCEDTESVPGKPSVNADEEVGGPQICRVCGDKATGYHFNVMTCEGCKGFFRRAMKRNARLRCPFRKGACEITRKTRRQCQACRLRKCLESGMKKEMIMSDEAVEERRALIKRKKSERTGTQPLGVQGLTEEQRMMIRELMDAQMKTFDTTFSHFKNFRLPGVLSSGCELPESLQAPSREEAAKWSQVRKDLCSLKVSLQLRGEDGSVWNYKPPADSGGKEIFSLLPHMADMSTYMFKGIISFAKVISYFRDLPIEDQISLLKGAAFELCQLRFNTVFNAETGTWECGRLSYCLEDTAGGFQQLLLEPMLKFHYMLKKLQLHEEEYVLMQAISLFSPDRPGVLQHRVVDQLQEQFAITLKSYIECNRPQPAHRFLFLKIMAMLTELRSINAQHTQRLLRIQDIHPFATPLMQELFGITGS
# Summary of the method: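 Fluorescence intensity of FAM-labelled, HpaI-digested reporter amplicons, separated by capillary electrophoresis, quantifies induction. HepG2 cells with PXR-Gal4 trans-reporter system were exposed 24 h; DMSO defines baseline.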
# [9] = target: Peroxisome proliferator-activated receptor gamma (Homo sapiens) (UniProt P37231); experiment: ATG_PPARg_TRANS: Attagene TRANS-FACTORIAL HepG2 Assay for human Peroxisome Proliferator-activated Receptor-gamma (PPARg) (AID 2283007; active = hit-call score of the fitted dose curve at least 0.9, where 1 is the maximum)
# Sequence of Peroxisome proliferator-activated receptor gamma (Homo sapiens) (P37231 whole entry, looked up): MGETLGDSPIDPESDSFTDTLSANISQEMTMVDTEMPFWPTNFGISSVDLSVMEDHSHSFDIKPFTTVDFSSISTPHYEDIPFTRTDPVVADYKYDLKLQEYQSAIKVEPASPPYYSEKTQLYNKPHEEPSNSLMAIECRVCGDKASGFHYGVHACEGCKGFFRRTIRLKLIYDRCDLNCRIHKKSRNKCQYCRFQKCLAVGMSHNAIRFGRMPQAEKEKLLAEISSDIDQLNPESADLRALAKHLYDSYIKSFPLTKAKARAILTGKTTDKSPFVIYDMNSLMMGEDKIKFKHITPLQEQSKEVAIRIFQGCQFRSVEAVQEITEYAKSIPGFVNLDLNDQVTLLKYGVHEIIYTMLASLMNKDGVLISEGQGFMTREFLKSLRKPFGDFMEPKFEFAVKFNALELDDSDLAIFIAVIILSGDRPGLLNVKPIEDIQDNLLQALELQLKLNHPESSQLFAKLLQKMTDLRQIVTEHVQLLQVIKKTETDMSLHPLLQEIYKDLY
# Summary of the method: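 Multiplexed reporter transcription units in HepG2, 24 h dosing, reporter transcripts quantified by fluorescent RT-PCR and capillary electrophoresis. Increase over DMSO scored.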
# [10] = target: human Retinoic Acid Receptor gamma (RARg), RARG (gene 5916) (UniProt P13631); experiment: ATG_RARg_TRANS: Attagene TRANS-FACTORIAL HepG2 Assay for human Retinoic Acid Receptor gamma (RARg) (AID 2283009; active = hit-call score of the fitted dose curve at least 0.9, where 1 is the maximum)
# Sequence of human Retinoic Acid Receptor gamma (RARg), RARG (gene 5916) (P13631 whole entry, looked up, the tested form may be a part): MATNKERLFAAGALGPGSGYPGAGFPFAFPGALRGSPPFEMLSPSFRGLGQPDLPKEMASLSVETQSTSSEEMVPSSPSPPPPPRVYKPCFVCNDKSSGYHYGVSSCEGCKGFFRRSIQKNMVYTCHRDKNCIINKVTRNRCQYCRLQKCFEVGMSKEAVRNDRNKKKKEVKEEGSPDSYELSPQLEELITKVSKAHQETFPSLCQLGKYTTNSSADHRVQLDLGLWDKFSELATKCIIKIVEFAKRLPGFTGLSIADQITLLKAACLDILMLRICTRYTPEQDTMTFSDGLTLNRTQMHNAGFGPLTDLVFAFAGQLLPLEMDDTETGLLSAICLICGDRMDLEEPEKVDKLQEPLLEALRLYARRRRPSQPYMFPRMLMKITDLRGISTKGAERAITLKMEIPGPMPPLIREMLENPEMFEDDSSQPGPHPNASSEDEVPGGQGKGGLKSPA
# Summary of the method: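 HepG2 transiently transfected with GAL4-UAS reporter units and chimeric NR-Gal4 constructs; 24 h compound exposure. Reporter mRNA quantified by RT-PCR, FAM labeling, HpaI digestion and capillary electrophoresis; gain-of-signal versus DMSO.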
# [11] = target: human Peroxisome Proliferator-activated Receptor alpha (PPARa), PPARA (gene 5465) (UniProt Q07869); experiment: ATG_PPARa_TRANS: Attagene TRANS-FACTORIAL HepG2 Assay for human Peroxisome Proliferator-activated Receptor alpha (PPARa) (AID 2283001; active = hit-call score of the fitted dose curve at least 0.9, where 1 is the maximum)
# Sequence of human Peroxisome Proliferator-activated Receptor alpha (PPARa), PPARA (gene 5465) (Q07869 whole entry, looked up, the tested form may be a part): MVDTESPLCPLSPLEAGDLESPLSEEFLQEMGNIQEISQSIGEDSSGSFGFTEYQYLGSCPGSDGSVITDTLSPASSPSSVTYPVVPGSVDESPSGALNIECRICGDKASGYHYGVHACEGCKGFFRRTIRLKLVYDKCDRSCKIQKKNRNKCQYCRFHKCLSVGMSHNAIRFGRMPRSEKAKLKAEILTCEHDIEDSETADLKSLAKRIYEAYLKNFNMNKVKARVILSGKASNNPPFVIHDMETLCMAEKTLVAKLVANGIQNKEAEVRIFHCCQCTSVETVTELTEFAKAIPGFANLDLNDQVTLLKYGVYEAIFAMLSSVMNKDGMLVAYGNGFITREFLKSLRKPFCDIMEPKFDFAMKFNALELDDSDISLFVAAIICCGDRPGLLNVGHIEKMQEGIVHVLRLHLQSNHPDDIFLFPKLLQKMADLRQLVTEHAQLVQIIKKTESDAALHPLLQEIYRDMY
# Summary of the method: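 HepG2 cells transiently transfected with multiplexed GAL4-UAS reporters driven by exogenous chimeric NR-Gal4 proteins; reporter mRNA measured after 24 h dosing. Read-out by RT-PCR, 6-FAM labelling, HpaI digestion and capillary electrophoresis; gain of signal versus DMSO.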
# [12] = target: human Retinoic Acid Receptor beta (RARb), RARB (gene 5915) (UniProt P10826); experiment: ATG_RARb_TRANS: Attagene TRANS-FACTORIAL HepG2 Assay for human Retinoic Acid Receptor beta (AID 2283004; active = hit-call score of the fitted dose curve at least 0.9, where 1 is the maximum)
# Sequence of human Retinoic Acid Receptor beta (RARb), RARB (gene 5915) (P10826 whole entry, looked up, the tested form may be a part): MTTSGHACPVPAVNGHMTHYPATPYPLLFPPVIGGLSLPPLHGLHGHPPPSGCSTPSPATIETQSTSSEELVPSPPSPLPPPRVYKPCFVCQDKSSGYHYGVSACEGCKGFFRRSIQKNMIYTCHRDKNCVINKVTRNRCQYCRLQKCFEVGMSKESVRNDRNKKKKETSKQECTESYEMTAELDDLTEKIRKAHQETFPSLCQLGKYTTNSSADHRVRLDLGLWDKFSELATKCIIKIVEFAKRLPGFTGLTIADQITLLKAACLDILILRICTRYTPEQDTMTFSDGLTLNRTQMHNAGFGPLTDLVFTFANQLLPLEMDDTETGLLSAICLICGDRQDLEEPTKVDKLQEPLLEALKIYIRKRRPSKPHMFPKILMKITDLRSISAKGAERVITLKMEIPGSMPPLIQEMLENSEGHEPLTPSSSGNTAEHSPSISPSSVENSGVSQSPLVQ
# Summary of the method: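 HepG2 cells were transiently transfected with GAL4-UAS reporter units that report activity of exogenous chimeric NR-Gal4 proteins, then exposed to compound for 24 h. Reporter mRNA was quantified by RT-PCR with capillary electrophoresis fluorescence, as gain of signal over DMSO.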
# [13] = target: human RAR-related Orphan Receptor beta (RORb), RORB (gene 6096) (UniProt Q92753); experiment: ATG_RORb_TRANS: Attagene TRANS-FACTORIAL HepG2 Assay for human RAR-related Orphan Receptor beta (RORb) (AID 2283010; active = hit-call score of the fitted dose curve at least 0.9, where 1 is the maximum)
# Sequence of human RAR-related Orphan Receptor beta (RORb), RORB (gene 6096) (Q92753 whole entry, looked up, the tested form may be a part): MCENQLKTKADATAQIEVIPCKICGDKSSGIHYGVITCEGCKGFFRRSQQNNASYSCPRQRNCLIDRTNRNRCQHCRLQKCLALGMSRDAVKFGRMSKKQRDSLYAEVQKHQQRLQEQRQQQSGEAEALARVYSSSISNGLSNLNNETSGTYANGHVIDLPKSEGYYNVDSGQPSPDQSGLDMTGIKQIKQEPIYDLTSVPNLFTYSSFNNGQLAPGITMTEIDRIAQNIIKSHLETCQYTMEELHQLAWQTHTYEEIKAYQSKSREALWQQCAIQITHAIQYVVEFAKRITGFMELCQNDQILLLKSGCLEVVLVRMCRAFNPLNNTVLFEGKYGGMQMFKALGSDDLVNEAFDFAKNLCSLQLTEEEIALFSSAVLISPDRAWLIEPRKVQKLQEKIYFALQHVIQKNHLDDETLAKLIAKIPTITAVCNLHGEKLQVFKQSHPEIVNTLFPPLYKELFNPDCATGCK
# Summary of the method: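 HepG2 cells transiently transfected with GAL4-UAS reporter units expressing chimeric NR-Gal4 protein; reporter mRNA measured 24 h after dosing by RT-PCR, 6-FAM labelling and capillary electrophoresis. Gain-of-signal fitted relative to DMSO baseline.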
# [14] = target: Retinoic acid receptor alpha (Homo sapiens) (UniProt P10276); experiment: ATG_RARa_TRANS: Attagene TRANS-FACTORIAL HepG2 Assay for human Retinoic Acid Receptor alpha (RARa) (AID 2283005; active = hit-call score of the fitted dose curve at least 0.9, where 1 is the maximum)
# Sequence of Retinoic acid receptor alpha (Homo sapiens) (P10276 whole entry, looked up, the tested form may be a part): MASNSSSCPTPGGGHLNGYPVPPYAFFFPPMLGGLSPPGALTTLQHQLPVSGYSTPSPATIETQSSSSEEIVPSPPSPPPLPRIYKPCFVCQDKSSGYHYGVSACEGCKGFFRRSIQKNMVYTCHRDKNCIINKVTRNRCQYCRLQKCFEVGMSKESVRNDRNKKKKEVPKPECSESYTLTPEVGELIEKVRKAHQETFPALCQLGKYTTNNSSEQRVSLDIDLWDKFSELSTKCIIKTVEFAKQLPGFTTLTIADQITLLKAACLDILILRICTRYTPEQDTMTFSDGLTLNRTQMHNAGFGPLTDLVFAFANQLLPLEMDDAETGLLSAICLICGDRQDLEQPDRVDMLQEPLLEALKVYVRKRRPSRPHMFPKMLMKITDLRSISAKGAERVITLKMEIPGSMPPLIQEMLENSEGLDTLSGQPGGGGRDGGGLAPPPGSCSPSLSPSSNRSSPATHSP
# Summary of the method: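 HepG2 transiently transfected with multiplex GAL4-UAS reporter units including a human RARa–GAL4 chimera; 24 h compound exposure. Reporter mRNA quantified by RT-PCR, 6-FAM labeling and capillary electrophoresis; gain of signal versus DMSO.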
compound,measurement,setting,value
CC1(C)O[C@@H]2C[C@H]3[C@@H]4C[C@H](F)C5=CC(=O)CC[C@]5(C)[C@H]4[C@@H](O)C[C@]3(C)[C@]2(C(=O)CO)O1,outcome,[1],inactive
same,outcome,[2],inactive
same,outcome,[3],inactive
same,outcome,[4],inactive
same,outcome,[5],inactive
same,outcome,[6],inactive
same,outcome,[7],inactive
same,AC50,[8],27 µM (active)
Cc1oncc1C(=O)Nc1ccc(C(F)(F)F)cc1,outcome,[1],inactive
same,outcome,[2],inactive
same,outcome,[3],inactive
same,AC50,[4],100 µM (active)
same,outcome,[5],inactive
same,outcome,[6],inactive
same,outcome,[7],inactive
same,AC50,[9],41.1 µM (active)
same,outcome,[10],inactive
O=C(O)c1cc(Cl)cc([N+](=O)[O-])c1Cl,outcome,[1],inactive
same,outcome,[2],inactive
same,outcome,[3],inactive
same,outcome,[4],inactive
same,outcome,[5],inactive
same,outcome,[6],inactive
same,outcome,[11],inactive
same,outcome,[9],inactive
same,outcome,[8],inactive
CCc1nccnc1C,outcome,[1],inactive
same,outcome,[2],inactive
same,outcome,[3],inactive
same,outcome,[4],inactive
same,outcome,[5],inactive
same,outcome,[6],inactive
same,outcome,[11],inactive
same,outcome,[12],inactive
same,outcome,[9],inactive
same,outcome,[8],inactive
same,outcome,[13],inactive
NC(=O)C1CO1 (stereo not given),outcome,[1],inactive
same,outcome,[2],inactive
same,outcome,[3],inactive
same,outcome,[4],inactive
same,outcome,[5],inactive
same,outcome,[6],inactive
same,outcome,[7],inactive
same,outcome,[12],inactive
same,outcome,[14],inactive
CC(C)c1ccc2c(c1)CC[C@H]1[C@](C)(CN)CCC[C@]21C,outcome,[1],inactive
same,outcome,[2],inactive
same,AC50,[3],5.84 µM (active)
same,outcome,[4],inactive
same,AC50,[5],5.89 µM (active)
same,outcome,[6],inactive
same,outcome,[7],inactive
same,AC50,[9],6.02 µM (active)
same,outcome,[8],inactive
CCC(Cc1ccccc1)(C(=O)c1ccc(N2CCOCC2)cc1)N(C)C (stereo not given),outcome,[1],inactive
same,outcome,[2],inactive
same,outcome,[3],inactive
same,AC50,[4],37.2 µM (active)
same,outcome,[5],inactive
same,outcome,[6],inactive
same,outcome,[7],inactive
same,AC50,[9],35.1 µM (active)
same,AC50,[8],2.42 µM (active)
C=COCCCC,outcome,[1],inactive
same,outcome,[2],inactive
same,outcome,[3],inactive
same,outcome,[4],inactive
same,outcome,[5],inactive
same,outcome,[6],inactive
same,outcome,[7],inactive
same,outcome,[14],inactive
CC(=O)CC(N)=O,outcome,[1],inactive
same,outcome,[2],inactive
same,outcome,[3],inactive
same,outcome,[4],inactive
same,outcome,[5],inactive
same,outcome,[6],inactive
same,outcome,[7],inactive
same,outcome,[8],inactive
C=C(C)CCO,outcome,[1],inactive
same,outcome,[2],inactive
same,outcome,[3],inactive
same,outcome,[4],inactive
same,outcome,[5],inactive
same,outcome,[6],inactive
same,outcome,[12],inactive
same,outcome,[14],inactive
same,outcome,[8],inactive
same,outcome,[10],inactive
same,outcome,[13],inactive
C=C[Si](C)(C)O[Si](C)(C)C=C,outcome,[1],inactive
same,outcome,[2],inactive
same,outcome,[3],inactive
same,outcome,[4],inactive
same,outcome,[5],inactive
same,outcome,[6],inactive
same,outcome,[12],inactive
same,outcome,[14],inactive
same,outcome,[10],inactive
same,outcome,[13],inactive
CCCCCC/C=C\CCCCCCCC(=O)O,outcome,[1],inactive
same,outcome,[2],inactive
same,outcome,[3],inactive
same,AC50,[4],26.5 µM (active)
same,outcome,[5],inactive
same,outcome,[11],inactive
same,outcome,[7],inactive
same,outcome,[14],inactive
same,outcome,[9],inactive
